PubChem BioAssay AID1159580 (chemical genetic matrix, 2015)
Screen size: about 5,500 compounds; about 2,000 (36%) were called active. About 18% were inconclusive and are not listed. No stated cut-off is given here; in the data, active means normalized growth mostly below about 0.91 (no sharp cut-off); inconclusive means no clear call, values can overlap the other calls; inactive means mostly above about 0.92. Some of the results follow.

Experiment: chemical genetic growth profiling, strain panel (AID 1159580);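 further: tested at 20 µM; growth read once vehicle control cultures reached saturation at 30 °C; 1 = growth at the plate median or of vehicle wells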
Details: S. cerevisiae deletion strains, growth OD

Measured: normalized growth

CCOC(=O)C1C(=O)C=C(c2cccs2)CC1c1ccc(OC)c(OC)c1Cl (stereo unspecified)
inactive: locus YAL013W, strain DEP1, stronger effect = lower value 0.988 | locus YBR229C, strain ROT2, stronger effect = lower value 0.991 | locus YDL101C, strain DUN1, stronger effect = lower value 0.995 | locus YDL134C, strain PPH21, stronger effect = lower value 0.989 | locus YDR150W, strain NUM1, stronger effect = lower value 0.968 | locus YEL061C, strain CIN8, stronger effect = lower value 1.01 | locus YGR078C, strain PAC10, stronger effect = lower value 0.979 | locus YHR030C, strain SLT2, stronger effect = lower value 0.874 | locus YHR087W, strain rtc3, stronger effect = lower value 0.998 | locus YJR043C, strain POL32, stronger effect = lower value 0.983 | locus YJR075W, strain HOC1, stronger effect = lower value 0.974 | locus YLR039C, strain RIC1, stronger effect = lower value 0.863 | locus YLR058C, strain SHM2 (second series), stronger effect = lower value 0.992 | locus YLR085C, strain ARP6, stronger effect = lower value 1 | locus YML094W, strain GIM5, stronger effect = lower value 1.03 | locus YMR219W, strain ESC1, stronger effect = lower value 0.993 | locus YMR263W, strain SAP30, stronger effect = lower value 1.01 | locus YNL153C, strain GIM3, stronger effect = lower value 0.988 | locus YNL298W, strain CLA4 (second series), stronger effect = lower value 0.976 | locus YNL322C, strain KRE1, stronger effect = lower value 0.993 | locus YNR030W, strain Alg12, stronger effect = lower value 0.968 | locus YOL006C, strain TOP1, stronger effect = lower value 0.895 | locus YPL055C, strain LGE1, stronger effect = lower value 1.04 | locus YPL241C, strain CIN2, stronger effect = lower value 1.01 | locus YPR135W, strain CTF4, stronger effect = lower value 0.843
active: locus YLR262C, strain YPT6, stronger effect = lower value 0.796
